Activation data for 26 compounds are collected here from PubChem BioAssay AID743398 (Broad Institute, 2014).

In all, about 300,000 compounds went through this assay and about 3,600 (1.2%) were called active. Cut-off read from the data, not from the text of the source: active = activation above about 30% (passing the limit was not always enough); inconclusive = no clear call, values can overlap the other calls. Shown is part of a subset that was picked to be rich in actives.

A short description of the assay: Wnt/beta-catenin pathway activators, primary screen, cell-based, plate reader, single point (AID 743398).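 Note: 0% = neutral control wells and 100% = positive control wells.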 The conditions noted are these: Wnt/beta-catenin reporter cell assay, activator, at 9.35 µM, active compounds read high.
As to `CCCNC(=O)C1(C)CCN(Cc2csc(-c3ccc(Cl)cc3)n2)C1` (stereo unspecified), the activation was -1.95% (inactive).

For the compound `COC(=O)[C@]1(Cc2ccccc2)NC=C(C(=O)c2ccccc2)[C@@H]1c1cccc(OC)c1`, the activation was 2.93% (inactive).

Consider `C=CCOc1ccc(/C=C2/C(=O)ON=C2C)cc1OCC`, for which the activation was -0.78% (inactive).

Regarding `C=CCc1cccc2cc(C(=O)Nc3ccc(NC(C)=O)cc3)c(=O)oc12`, the activation is 39.5% (active).

For `Cc1ccc(NC(=O)Nc2ccccc2)c(Br)c1`, the activation is 50.8% (active).

Consider `O=C(NNC(=O)c1cc2c(s1)CCCC2)c1ccccc1`, for which the activation was 27.6% (inactive).

In the case of `CCOc1ccc(Cl)cc1-c1cc(C(=O)NCc2cccs2)[nH]n1`, the activation is -2.6% (inactive).

In the case of `CN1C(=O)C(Br)(Br)CC1c1cccnc1` (stereo unspecified), the activation is 0.101% (inactive).

Consider `Cc1ccc(S(=O)(=O)N2[C@@H](Cc3ccccc3)CO[C@H]2CC(=O)OCc2ccccc2)cc1`, for which the activation was -1.94% (inactive).

`Cc1csc(NC(=O)C2=COCCO2)n1`: the activation is 5.46% (inactive).

Take `COc1ccc(CC(N)c2csc(NC(=O)Nc3ccc(C(C)C)cc3)n2)cc1` (stereo unspecified): the activation is 0.986% (inactive).

Take `COc1ccc(O)c(/C=N/N=C/c2cccc([N+](=O)[O-])c2)c1`: the activation was 5.49% (inactive).

Turning to `COc1ccc(C(O)c2nc(-c3ccc(OC)nc3)cs2)cc1` (stereo unspecified), the activation was -2.19% (inactive).

Consider `COc1ccc(C2=CN(Cc3ccccc3)C(c3ccc(OC)cc3)CC2=O)cc1` (stereo unspecified), for which the activation was -3.3% (inactive).

As for `O=C(Nc1ccc(C(=O)O)c(O)c1)c1ccccc1`, the activation was -0.311% (inactive).

As to `COc1ccc(OCc2cc(C(=O)N3CCCC3)no2)c2ccccc12`, the activation is 43% (active).

In the case of `Brc1ccc(COCCc2cn(Cc3ccccc3)c3ccccc23)cc1`, the activation was 11.3% (inactive).

Consider `Cc1nn(-c2ccc([N+](=O)[O-])cc2)c(N)c1-c1ccccc1`, for which the activation is 37.5% (active).

Turning to `COC(=O)[C@]12C[C@H](CC(=O)NCc3ccc(OC)c(OC)c3)C(=O)N(Cc3ccccc3)C1=C[C@H](C(C)C)O[C@@H]2C1CC1`, the activation is -0.346% (inactive).

For `CCOC(=O)N1CCN(C(=O)C[C@@H]2C[C@@]3(C(=O)OC)CC(C)(C)CC=C3N(Cc3ccco3)C2=O)CC1`, the activation is 0.171% (inactive).

With `O=C(N/N=C/c1cccc([N+](=O)[O-])c1)c1ccncc1`, the activation is -0.352% (inactive).

Take `COc1cc(/C=C2/C(=O)ON=C2C)ccc1OCc1cccc(F)c1`: the activation was 13.4% (inactive).

Turning to `Clc1ccc(N/N=C/c2cccs2)nn1`, the activation was 3.73% (inactive).

Take `CSCCC(C(=O)NC(C)(C)C)n1c(-c2ccccc2)nc2ccccc21` (stereo unspecified): the activation is 2.95% (inactive).

Regarding `COc1ccc(OC)c(-c2csc(-c3cccs3)n2)c1`, the activation was 3.92% (inactive).

Consider `CCOC(=O)c1cccc(NC(=O)c2ccc(F)cc2F)c1`, for which the activation was 46.1% (active).
